MCL1-BIM inh – disrupts human MCL1 binding to BIM-BH3 peptide; Q07820; GST-MCL1 / FITC-Bim-BH3 fluorescence polarization; inhibition, % at 10.9 µM; 320,000 compounds, 0.68% hits; AID 2057;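 active means inhibition above the mean inhibition of all tested compounds plus 3 SD, set per campaign, cut at about 40% in these data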;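 further: 0% = DMSO wells and 100% = unlabeled Bim-BH3 peptide control; higher means more loss of mP so more displacement of Bim peptide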
EBV gp42 inh – blocks Epstein-Barr virus glycoprotein 42 binding | Q1HVG2 | Fluorescence polarization binding assay, mP read-out | inhibition, % (tested at 21.74 µM) | 220,000 compounds, 0.42% hits | AID 1085; in the data active means inhibition above about 50%
Target sequence (Q1HVG2 whole entry, looked up): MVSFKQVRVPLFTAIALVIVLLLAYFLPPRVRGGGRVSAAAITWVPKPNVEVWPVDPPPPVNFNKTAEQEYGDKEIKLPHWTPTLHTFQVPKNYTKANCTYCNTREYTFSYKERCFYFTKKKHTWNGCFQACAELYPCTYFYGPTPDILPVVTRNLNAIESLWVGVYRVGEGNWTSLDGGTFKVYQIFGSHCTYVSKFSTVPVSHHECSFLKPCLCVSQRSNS
GLD-1 TGE inh – GLD-1-TGE RNA interaction inhibition (C. elegans); 320,000 compounds, 0.44% hits; AID 2280; inhibition, % at 5.96 µM; Q17339; purified GLD-1 + fluorescein TGE RNA, fluorescence polarization;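 active means percent inhibition above a per-plate cutoff, the plate mean of test compounds plus 3 SD, cut at about 30% in these data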;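 further: 0% = DMSO wells with GLD-1 and probe and 100% = wells lacking GLD-1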
MEX-5 binding – C. elegans MEX-5 TCR-2 RNA binding activity. Q9XUB2. MEX-5/FITC-TCR2 RNA binding, fluorescence polarization; hits give low values. activity score (negative = inhibition of binding), % at 10 µM. 300,000 compounds, 0.38% hits. AID 1832;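 active means inhibition past about -25% in most replicates, and total fluorescence under double the plate's negative control median, limit read from the data; inconclusive means replicates evenly split on the limit, or fluorescence at least double controls; inactive means too little inhibition in most replicates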;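 further: 0% = DMSO and -100% = 5 µM competing unlabeled TCR2 RNA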
E coli Lon inh – inhibitors of E. coli Lon protease; purified E. coli Lon protease, fluorescence polarization; 360,000 compounds, 0.42% hits; inhibition, % at 7.94 µM; P0A9M0; in the data active means inhibition above about 13%, passing the limit was not always enough;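 further: 0% = enzyme with probe and DMSO and 100% = no enzyme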
Bcl-xL primary – inhibitors of human Bcl-xL; Q07817; GST-Bcl-xL / FITC-Bim BH3 peptide fluorescence polarization; inhibition, % at 10.9 µM; 320,000 compounds, 0.7% hits;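 active means inhibition above the mean of all tested compounds plus 3 SD, cutoff set per campaign, cut at about 30% in these data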;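 further: 0% = DMSO wells and 100% = unlabeled Bim-BH3 peptide competitor; inhibitors lower millipolarization by displacing the labeled peptide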
Target sequence (Q07817 whole entry, looked up): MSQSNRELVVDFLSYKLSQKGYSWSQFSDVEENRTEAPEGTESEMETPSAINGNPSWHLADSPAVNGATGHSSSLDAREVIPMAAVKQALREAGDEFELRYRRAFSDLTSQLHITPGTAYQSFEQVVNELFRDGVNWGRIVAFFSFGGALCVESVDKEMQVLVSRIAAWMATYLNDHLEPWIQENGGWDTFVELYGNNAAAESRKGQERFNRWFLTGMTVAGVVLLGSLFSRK
* marks the source's active call; other numbers are inactive results; ? = inconclusive; . = no result given. Rows were chosen to be rich in hits. Some 1.5% of all compounds tested hit in one or more screens of this group.

SMILES	MCL1-BIM inh	EBV gp42 inh	GLD-1 TGE inh	MEX-5 binding	E coli Lon inh	Bcl-xL primary
CCc1cc(C(=O)Cc2cnn(-c3ccccc3)c2)c(O)cc1O	3.8	8.1	-4.4	-0.4	6.5	3.2
Cc1cccc(NC2=Nc3ccccc3N3C2=Nc2c(c(C)nn2-c2ccccc2)C3c2ccc(O)c(O)c2)c1 (stereo not drawn)	41.7*	32.0	-4.7	?	-12.1	48.3*
C(=N\Nc1nc2ccccc2s1)/c1ccccn1	33.9	1.5	-3.1	-8.0	.	31.8*
CCOC(=O)c1ccc(-n2c(CN(CC)CC)nc3ccc([N+](=O)[O-])cc3c2=O)cc1	4.2	-7.7	-5.0	-0.7	-7.7	1.6
COc1ccc(N/C(=C(/C(Cl)=C(Cl)Cl)[N+](=O)[O-])n2nnc3ccccc32)cc1	41.2*	15.1	17.6	-42.4*	.	39.2*
CCCCCCn1cc(CN2CC(N3CCN(CCO)CC3)CS2(=O)=O)nn1 (stereo not drawn)	.	.	.	.	0.9	.
CC(=O)N1CCn2c3c(c(=O)c4cc(C)ccc42)CCC31 (stereo not drawn)	22.6	-7.1	11.6	-10.7	0.7	32.5*
CC1Oc2cc3oc4c(O)c(O)ccc4c(=O)c3c(O)c2C1(C)C (stereo not drawn)	13.2	.	31.0*	-1.2	8.1	10.2
Cn1ccnc1COc1ccc(/C=N/O)cc1	-2.8	.	-2.3	1.1	-0.9	7.5
Cc1cc(O)c(C=O)c2c1C(=O)Oc1c(CO)c(O)c3c(c1O2)C(O)OC3=O (stereo not drawn)	103.1*	-1.0	14.4	.	72.2*	48.5*
CC(NC=O)c1nc2ccccc2n1CCc1ccccc1 (stereo not drawn)	0.5	.	5.5	-1.0	9.1	-5.1
O=C(O)CCCNc1cc(N2CCC3(CC2)OCCO3)c2noc3c2c1C(=O)c1ccccc1-3	90.4*	12.6	20.7	.	.	71.5*
O=C(CN1C(=O)NC2(CCCCCCC2)C1=O)Nc1ccc(Br)cc1Br	-0.5	.	3.2	.	-7.5	-3.4
COC(=O)C1(C(=O)OC)C(C(=O)c2ccccc2)C1c1ccccc1 (stereo not drawn)	.	.	.	.	-3.4	.
C=CCn1c(O)c(N=Nc2ccccc2C)c2ccccc21	3.5	68.0*	5.5	-6.0	.	6.3
COC(=O)/C=C1\N/C(=N/c2nc(C)c3cc(OC)ccc3n2)NC1=O	2.2	.	3.7	-0.2	-1.8	47.8*
CCN(CC)C(=O)CSc1nc2c(sc(=S)n2CC)c(=O)n1-c1ccccc1	9.2	4.4	-2.5	2.4	-11.9	2.9
CCCCC(=O)N(C)c1c(C)nc2ccc(C(=O)N3CCCCC3)cn12	.	.	.	.	-2.8	.
COc1ccc(C(CC(=O)O)NC(=O)COc2cc(C)ccc2C)cc1OC (stereo not drawn)	4.3	11.6	-8.3	-0.1	-9.3	6.5
S=C(Nc1ccc2nc(-c3ccccn3)c(-c3ccccn3)nc2c1)N1CCCCCC1	41.1*	6.6	14.8	-17.1	2.4	34.9*
C[C@@H]1C(NC(=O)c2ccccc2)CC2CC1C2(C)C (stereo partly drawn)	-11.9	.	-12.1	-0.3	-4.7	-7.9
O=c1c(O)c(-c2cccs2)oc2ccc(Cl)cc12	41.7*	29.8	57.1*	-4.9	-69.5	46.0*
Nc1ccc(Br)c2c1C(=O)c1ccccc1C2=O	40.4*	16.5	16.2	-1.8	.	46.2*
COc1ccc(N2CCN(C(CNC(=O)c3ccco3)c3cccnc3)CC2)cc1 (stereo not drawn)	2.0	-4.2	-7.0	-0.7	1.3	6.5
COCCNC(=O)c1cc2c(=O)n3cccc(C)c3nc2n1C	-0.9	.	2.3	-0.5	-9.3	0.6
SMILES	MCL1-BIM inh	EBV gp42 inh	GLD-1 TGE inh	MEX-5 binding	E coli Lon inh	Bcl-xL primary
CN1c2ccccc2C(C)(C)C12C=Nc1c(ccc3ccccc13)O2 (stereo not drawn)	42.5*	-14.4	8.9	4.8	-10.0	33.9*
Cn1cc(/C=C2\SC(=S)N(NC(=O)c3cccc(Cl)c3)C2=O)c2ccccc21	.	164.9*	.	.	-68.0	.
CN1CCc2c(sc3c2C(=O)NC(c2cccs2)N3)C1 (stereo not drawn)	32.5	16.6	-31.0	-13.7	-76.5	32.5*
Oc1cccc(/C=N/N=C/c2cccc(O)c2O)c1O	18.8	.	-1.2	-37.2*	-3.7	3.5
O=C(O)/C=C\c1ccccc1Oc1cccc(Cl)c1	2.0	-16.6	-2.3	-0.5	-4.2	32.5*
O=C(CCCl)N1c2ccccc2C=Cc2ccccc21	.	.	.	.	-8.3	.
O=c1cc(-c2ccccc2Cl)oc2c(NS(=O)(=O)c3cc(Cl)cc(Cl)c3O)ccc(O)c12	13.3	6.8	16.0	-54.7*	-17.2	8.3
CCOCCCn1c(=S)[nH]c2cc(C(=O)NCCCN(CC)CC)ccc2c1=O	2.6	-6.7	5.0	-0.5	3.3	4.0
CCC(=O)N(C)C[C@@H]1Oc2ncc(Br)cc2C(=O)N([C@@H](C)CO)C[C@H]1C	.	.	.	.	0.4	.
CCN1/C(=C/c2ccc3cc(C)ccc3[n+]2CC)Sc2ccccc21	-106.2	-161.7	57.4*	?	-177.8	-40.0
CCCNC(=O)Cn1c(=O)/c(=C\c2ccc(-c3cccc([N+](=O)[O-])c3)o2)s/c1=C\C(=O)C(C)(C)C	-52.6	68.7*	-28.3	-2.2	-74.5	-21.1
CC(=O)Nc1ccc(N2CCc3c(C)c(C#N)c4nc5ccccc5n4c32)cc1	6.7	59.1*	11.0	-14.2	.	19.3
Cc1ccc(C)c2nc3sc(C(=O)N4CCCc5ccccc54)c(N)c3cc12	-18.2	141.7*	-13.7	-9.1	-19.2	-3.0
CCN1/C(=C/C=C/C=C/c2sc3ccccc3[n+]2CC)Sc2ccccc21	140.3*	30.8	-32.5	6.4	.	127.8*
CC1(C(=O)Nc2cnc3ccccc3c2)CCN1Cc1ccc(-c2ccccc2)o1 (stereo not drawn)	.	.	.	.	-1.4	.
CN(C)c1ccc(/C=c2/sc3n(c2=O)NC2(c4ccccc4)N(C)C(=O)N(C)C2(c2ccccc2)N=3)cc1 (stereo not drawn)	-4.1	50.2*	-3.4	0.6	.	0.7
CC1=C(C#N)C(=O)N(C2CCS(=O)(=O)C2)C(=O)/C1=C\c1ccco1 (stereo not drawn)	105.4*	124.5*	13.6	-98.5*	.	49.3*
CCc1ccc[n+](-c2[nH]c(=O)sc2/C=N/N=C(\[O-])c2ccncc2)c1	0.9	.	5.1	-3.2	3.1	1.8
O=S(=O)(Nc1cc2nc3ccccc3nc2n1Cc1ccccc1)c1ccc(Cl)cc1	17.5	121.2*	39.6*	0.5	-104.3	30.1
COC(=O)c1c(C(=O)OC)c2ccccn2c1C(=O)c1ccc([N+](=O)[O-])cc1	3.6	.	-2.8	0.4	0.3	3.9
CN1/C(=C/C=C(C#N)C#N)C(C)(C)c2ccccc21	13.2	54.4*	-113.7	-86.9*	-1.0	47.3*
CN(CCO)c1nc(N)c(C#N)c(CC#N)c1C#N	2.8	-6.5	2.9	-8.6	0.5	9.7
